Data on 20 compounds can be found in PubChem BioAssay (EPA / NIEHS).

Experiment [1] is described as follows: Tanguay_ZF_120hpf_MO24: Oregon State University Tanguay Lab 24 Hour Post-fertilization zebrafish Assay for Mortality (AID 2284389). The essentials:
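Dechorionated wild-type zebrafish embryos, 1 per well, statically exposed from 6 hpf at 28C, 0.64% DMSO final. Mortality scored as binary present/absent at 24 hpf by brightfield microscopy, relative to DMSO.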

Experiment [2] can be described thus: Tanguay_ZF_120hpf_DP24: Oregon State University Tanguay Lab 24 Hour Post-fertilization zebrafish Assay for Delayed Development (AID 2284390). The essentials: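 Dechorionated 5D wild-type zebrafish embryos exposed statically from 6 hpf, one per well, 0.64% DMSO final, 28 C, sealed and dark. Developmental progression scored at 24 hpf by brightfield as binary present/absent; dead embryos excluded.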

A short description of experiment [3]: Tanguay_ZF_120hpf_CRAN: Oregon State University Tanguay Lab 120 Hour Post-fertilization zebrafish Assay for Craniofacial Malformation (AID 2284397). In outline: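 Dechorionated Tropical 5D wild-type zebrafish embryos, one per well, were statically exposed from 6 to 120 hpf at 28C in 0.64% DMSO, with 5uM trimethyltin chloride as positive control. Craniofacial malformation was scored present/absent by brightfield microscopy, relative to DMSO.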

Experiment [4] in a line: Tanguay_ZF_120hpf_AXIS: Oregon State University Tanguay Lab 120 Hour Post-fertilization zebrafish Assay for Axial Malformation (AID 2284398). In outline: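 Dechorionated 5D wild-type zebrafish embryos exposed statically, one per well, from 6 to 120 hpf at 28C, 0.64% DMSO. Axial malformation scored as present/absent by brightfield microscopy at 120 hpf; dead embryos not scored.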

Another experiment has as its system TTR (gene 7276). Kind of experiment: CCTE_GLTED_hTTR_0.5uM: CCTE's human Transthyretin (hTTR) Inhibition Assay, with 0.5uM TTR, Great Lakes Toxicology and Ecology Division (GLTED) Lab (AID 2284320). In outline: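 Cell-free displacement assay in which human TTR at 0.5 uM was incubated with test chemical for 2 h. Displacement of the ANSA probe was read by fluorescence at 380 nm excitation/475 nm emission. Loss of signal was fitted in the positive direction versus DMSO.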

Another experiment concerns SERPINA7 (gene 6906). Put plainly: CCTE_GLTED_hTBG: CCTE's human Thyroxine-binding Globulin (TBG) Inhibition Assay, Great Lakes Toxicology and Ecology Division (GLTED) Lab (AID 2284343; active = hit-call score of the fitted dose curve at least 0.9, where 1 is the maximum;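 also: active chemicals lower fluorescence versus DMSO baseline by displacing probe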). In outline: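 Measures how far test chemicals displace ANSA bound to purified human TBG. The read-out is fluorescence at 380 nm excitation and 475 nm emission, taken after 2 h of incubation.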

Molecules are shown by their SMILES. The source made the active and inactive calls. The calls were made as follows, unless noted: active = hit-call score of the fitted dose curve at least 0.9, where 1 is the maximum; inactive = score below 0.9.

Consider `FC(F)(F)C(F)(F)CNCC(F)(F)C(F)(F)F`, for which the result in experiment [1], in experiment [2], in experiment [3] and in experiment [4] was inactive.
Take `C=C(C)C(=O)OCC(F)(F)C(F)(F)C(F)(F)C(F)(F)C(F)(F)C(F)(F)C(F)(F)F`: the compound was classed as inactive in experiment [2], in experiment [3] and in experiment [4].
One may read the AC50 as the concentration at which the activity in the assay is half-maximal. As for `COC(=O)CCC(F)(F)C(F)(F)C(F)(F)C(F)(F)F`, the AC50 with TTR (gene 7276) was 53.4 µM (active). The compound was called inactive in experiment [2], in experiment [3] and in experiment [4].
Consider `O=C(O)C(F)(F)C(F)(F)C(F)F`, for which the AC50 in the experiment on TTR (gene 7276) is 14.9 µM (active). Further, the call in experiment [2], in experiment [3] and in experiment [4] was inactive.
Regarding `FC(F)(F)C(F)(F)C(F)(F)C(F)(F)C(F)(F)C(F)(F)C(F)(F)Br`, the result in experiment [2], in experiment [3] and in experiment [4] was inactive.
For `O=C(O)C(F)(OC(F)(F)C(F)(OC(F)(F)C(F)(F)C(F)(F)F)C(F)(F)F)C(F)(F)F` (configuration not stated), the compound was called inactive in experiment [2], in experiment [3] and in experiment [4].
`O=S(=O)(OCC(F)F)C(F)(F)F`: the compound was classed as inactive in experiment [1], in experiment [2], in experiment [3] and in experiment [4].
With `C=CC(F)(F)C(F)(F)C(F)(F)C(F)(F)C(F)(F)C(F)(F)C(F)(F)C(F)(F)C=C`, the compound was classed as inactive in experiment [2], in experiment [3] and in experiment [4].
For `OCCCC(F)(F)C(F)(F)C(F)(F)F`, the compound was classed as inactive in experiment [2], in experiment [3] and in experiment [4].
Turning to `O=C(O)C(F)(F)C(F)(F)C(F)(F)C(F)(F)C(F)(F)C(F)(F)C(F)(F)C(F)(F)C(F)(F)C(F)(F)C(F)(F)C(F)(F)C(F)(F)F`, the AC50 with TTR (gene 7276) was 10.3 µM (active). Also, the outcome in experiment [2], in experiment [3] and in experiment [4] was inactive.
Consider `O=C(O)C(F)(F)C(F)(F)C(F)(F)C(F)(F)F`, for which the AC50 in the experiment with TTR (gene 7276) is 10.2 µM (active). Moreover, the outcome in experiment [2], in experiment [3] and in experiment [4] was inactive.
For the compound `Cc1ccc(S(=O)(=O)OCC(F)(F)C(F)(F)C(F)(F)C(F)(F)C(F)(F)C(F)F)cc1`, the compound was called inactive in experiment [1], in experiment [2], in experiment [3] and in experiment [4].
Consider `O=S(=O)(O)c1ccc2ccccc2c1`, for which the AC50 with SERPINA7 (gene 6906) was 24.5 µM (active).
As to `O=C(O)C(F)(F)C(F)(F)C(F)(F)C(F)(F)C(F)(F)C(F)(F)C(F)(F)C(F)(F)C(F)(F)C(F)(F)C(F)(F)C(F)(F)F`, the AC50 with TTR (gene 7276) is 11.6 µM (active). Besides, the outcome in experiment [2], in experiment [3] and in experiment [4] was inactive.
In the case of `NC(=O)C(F)(F)C(F)(F)C(F)(F)C(F)(F)F`, the compound was classed as inactive in experiment [2], in experiment [3] and in experiment [4].
As to `FC(F)(F)C(F)(F)C(F)(F)N(C(F)(F)C(F)(F)C(F)(F)F)C(F)(F)C(F)(F)C(F)(F)F`, the compound was classed as inactive in experiment [2], in experiment [3] and in experiment [4].
For `O=S(=O)(OCCOC(F)(F)F)C(F)(F)F`, the outcome in experiment [2], in experiment [3] and in experiment [4] was inactive.
For the compound `C=CC(=O)OCC(F)(F)C(F)(F)C(F)(F)C(F)(F)C(F)(F)C(F)(F)C(F)(F)F`, the compound was called inactive in experiment [2], in experiment [3] and in experiment [4].
For `C=CC(F)(F)C(F)(F)C(F)(F)C(F)(F)C(F)(F)C(F)(F)C(F)(F)C(F)(F)F`, the compound was called inactive in experiment [2], in experiment [3] and in experiment [4].
As for `FC(F)(F)C(F)(F)C(F)(F)C(F)(F)C(F)(F)C(F)(F)C(F)(F)I`, the call in experiment [1], in experiment [2], in experiment [3] and in experiment [4] was inactive.
